From paper PMC4336329 (PLoS ONE, 2015)
Out of some 310,000 compounds screened, about 14,000 (4.5%) showed an effect of 50% or more. Effects have a minus sign here. Many of the other results were omitted from the sample, so strong results are more common in it than they were.

biological target: human ether-à-go-go-related gene (hERG) potassium channel (human, UniProt Q12809); assay: primary screen, population patch clamp on CHO cells stably expressing hERG; higher = less effect of the substance
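Note: peak tail current of the secondary pulse compared with the same well before compound.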

human ether-à-go-go-related gene (hERG) potassium channel, sequence (Q12809 whole entry, looked up): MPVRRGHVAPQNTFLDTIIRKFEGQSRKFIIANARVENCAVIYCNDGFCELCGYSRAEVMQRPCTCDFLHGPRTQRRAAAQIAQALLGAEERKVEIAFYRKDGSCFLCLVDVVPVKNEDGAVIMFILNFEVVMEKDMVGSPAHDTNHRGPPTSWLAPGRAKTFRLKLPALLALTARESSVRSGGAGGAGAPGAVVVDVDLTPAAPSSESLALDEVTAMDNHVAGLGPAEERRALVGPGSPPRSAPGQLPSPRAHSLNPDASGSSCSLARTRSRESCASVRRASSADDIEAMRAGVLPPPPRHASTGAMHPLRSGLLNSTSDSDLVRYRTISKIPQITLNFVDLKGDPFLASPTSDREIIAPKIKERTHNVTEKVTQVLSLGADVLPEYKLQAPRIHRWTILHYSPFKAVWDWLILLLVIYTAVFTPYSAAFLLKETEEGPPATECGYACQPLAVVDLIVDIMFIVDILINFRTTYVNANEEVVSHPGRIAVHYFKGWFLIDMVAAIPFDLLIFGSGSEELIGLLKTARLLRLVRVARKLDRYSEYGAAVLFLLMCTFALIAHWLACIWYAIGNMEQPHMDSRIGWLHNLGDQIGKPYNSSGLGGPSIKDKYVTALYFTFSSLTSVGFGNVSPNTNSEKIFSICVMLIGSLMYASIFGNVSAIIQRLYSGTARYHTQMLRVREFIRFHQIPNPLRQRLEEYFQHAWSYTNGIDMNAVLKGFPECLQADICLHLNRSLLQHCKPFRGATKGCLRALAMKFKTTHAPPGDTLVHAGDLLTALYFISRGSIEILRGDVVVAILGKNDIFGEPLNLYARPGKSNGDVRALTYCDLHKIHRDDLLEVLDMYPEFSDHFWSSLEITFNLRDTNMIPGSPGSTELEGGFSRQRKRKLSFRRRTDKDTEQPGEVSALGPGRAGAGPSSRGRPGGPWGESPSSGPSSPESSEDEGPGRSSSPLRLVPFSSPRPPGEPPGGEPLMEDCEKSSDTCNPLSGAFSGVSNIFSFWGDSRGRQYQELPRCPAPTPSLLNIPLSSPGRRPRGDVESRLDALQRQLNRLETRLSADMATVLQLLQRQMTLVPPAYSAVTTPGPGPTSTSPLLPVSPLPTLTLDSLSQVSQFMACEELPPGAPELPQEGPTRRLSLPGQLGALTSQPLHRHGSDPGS

SMILES	hERG current change (%, negative = inhibition) at 10uM
O=C(O)c1ccc(Cl)c(S(=O)(=O)N2CCCCCC2)c1	-8.34%
Cc1cc(Cl)c(S(=O)(=O)NCC2CCCO2)cc1OCC(N)=O (stereo not drawn)	4.47%
Cc1ccc(C(=O)N(Cc2nnc(-c3ccc(Cl)cc3)o2)C2CC2)o1	-32.6%
Cc1ccccc1NC(=O)CCN1CCN(C)CC1	19.4%
Cn1c(CNC(=O)c2cccs2)nnc1SCC(=O)Nc1ccc(Cl)cc1	-35.4%
Cc1sc(NC(=O)c2ccccc2)c(C(c2ccc(Cl)cc2)N2CCN(CCO)CC2)c1C (stereo not drawn)	-4.47%
CC1CCCC(C)N1C(=O)CSc1nc2c(c(=O)n(C)c(=O)n2C)n1C (stereo not drawn)	5.34%
COc1ccc(Nc2cc(C(=O)NCCCN3CCN(C)CC3)c3ccccc3n2)cc1OC	1.49%
Cc1ccccc1C(=O)N1CCC(C(=O)N2CCCc3ccccc32)CC1	-1.08%
O=C(CSc1nnc(-c2ccco2)n1Cc1ccccc1)NC(=O)NCc1ccco1	-74.7%
C/C(=N\Nc1cc(N2CCOCC2)nc(C)n1)c1ccc(F)cc1	-12%
O=[N+]([O-])c1ccc(C2=NN(CCO)C(=Nc3ccc(OC(F)(F)F)cc3)SC2)cc1	-13.5%
CCN1CCN(Cc2ccccc2NC(=O)Nc2ccc(C)cc2)CC1	-0.992%
CCOC(=O)N1CCN(CC(O)COC2CC(C)CCC2C(C)C)CC1.Cl (stereo not drawn)	-33.1%
COc1ccc(C(=O)COC(=O)CCn2nnc(-c3cccs3)n2)cc1	10.6%
COc1cccc(C(=O)NCCS(=O)(=O)NCc2ccc(Cl)cc2)c1	-36.5%
COc1ccc2nc(NCc3ccccc3)[nH]c2c1	-25.4%
Cc1cnc(NC(=O)CN(C)S(=O)(=O)c2ccc(Cl)cc2)s1	-1.68%
CC(C)/C=C1\CCc2c([nH]c3ccccc23)C1=O	9.91%
CC(C)(C)C(=O)Nc1sc2c(c1C#N)CCN(Cc1ccccc1)C2.Cl	1.78%
O=C(CNC(=O)c1cccc(OC(F)F)c1)OCc1cc(=O)n2cc(Br)ccc2n1	-55.2%
COc1ccc(C2CC(c3ccccc3)=NN2C(=O)CN2CCN(Cc3ccccc3)CC2)cc1 (stereo not drawn)	-31.2%
CC1CC(C)CN(C(=O)c2cc(S(=O)(=O)N3CCCCC3)ccc2Cl)C1 (stereo not drawn)	-37.7%
CCCn1c(NC(=O)c2ccco2)nc2ccccc21	9.09%

SMILES	hERG current change (%, negative = inhibition) at 10uM
COc1ccc(OC)c(CN2CCCC(CO)C2)c1 (stereo not drawn)	0.935%
O=C(O)C(=O)O.c1ccc(-c2ccccc2OCCCN2CCCC2)cc1	-65%
O=C(N/C(=C\c1ccccc1Cl)C(=O)N1CCOCC1)c1ccc([N+](=O)[O-])cc1	-66%
CN(Cc1ccccc1)C(=O)c1cc(S(=O)(=O)N2CCOCC2)cn1C	-7.13%
Cc1csc(-c2cnn(-c3ccccc3)c2NC(=O)c2cccc(C(F)(F)F)c2)n1	9.98%
CC(=O)c1cccc(NC(=O)C(CC(C)C)NC(=O)C2CCCCC2)c1 (stereo not drawn)	-4.77%
CC(=O)Nc1ccc(NC(=O)COC(=O)c2cc([N+](=O)[O-])ccc2N2CCOCC2)cc1	0.326%
Cc1ccc(C)c(N2CCN(C(=O)c3ccc(CS(=O)Cc4ccc(Cl)cc4)o3)CC2)c1 (stereo not drawn)	-26.9%
CCOC(=O)c1ccccc1NC(=O)c1ccc(NS(C)(=O)=O)cc1	-54.7%
CCCc1cc(=O)oc2cc(C)cc(OC(C)C(=O)NCc3cccnc3)c12 (stereo not drawn)	-47.3%
Cc1cccc(C)c1NC(=O)CN(C)C(=O)c1cc(S(=O)(=O)N2CCOCC2)ccc1N1CCCC1	-3.99%
CC1(C)COC(Nc2ccc(Cl)cc2)=N1	-35.8%
CNC(=O)CSc1nnc(-c2ccncc2)n1Cc1ccccc1	9.26%
CN(C)C1(CNC(=O)Nc2ccccc2)CCCCC1	-3.27%
O=C(Nc1ccccc1)c1ccc(Nc2c([N+](=O)[O-])cc([N+](=O)[O-])c3ccccc23)cc1	6.49%
CCCCC[n+]1ccn(C2=C([O-])c3ccccc3C(=O)/C2=N\S(=O)(=O)c2ccc(Br)cc2)c1	-39.1%
CCCCOc1ccc(OCCCN2CCOCC2)cc1.Cl	-23.1%
Cc1cc(C(=O)CCl)c(C)n1Cc1ccco1	3.06%
O=C(COC(=O)c1cccc(S(=O)(=O)NCc2ccccc2)c1)Nc1ccccc1OC(F)F	11.5%
Cc1cccc(-n2nc3c([n+]2[O-])CCc2nonc2-3)c1C	11.4%
CCc1ccc(Nc2n[n+](-c3ccccc3)c(-c3ccc(OCc4ccccc4)cc3)s2)cc1.[Cl-]	-45.2%
CCCN1CCC(NC(=S)Nc2ccc(S(N)(=O)=O)cc2)CC1	10.7%
COCCNC(C(=O)Nc1ccc([N+](=O)[O-])cc1Br)c1ccccc1 (stereo not drawn)	-74%
COc1ccc(N2CCN(C(=O)c3cccc(NC(=O)c4ccco4)c3)CC2)cc1	-43.8%

SMILES	hERG current change (%, negative = inhibition) at 10uM
CC(C)(C)C(=O)N1CCN(c2ccc([N+](=O)[O-])cc2Cl)CC1	-33.2%
CCOCCCNC(=O)c1ccc2c(c1)ncn2-c1ccccc1OC	-4.39%
COC(=O)CNC(=O)C12CC3CC(C1)CC(c1ccc(C)cc1)(C3)C2	12.9%
CC(=O)Nc1cccc(-c2cnc3ccccc3n2)c1	-9.95%
Cc1cccc(-c2noc(-c3ccc4c(c3)OCO4)n2)c1	7.53%
CCOc1ccc2nc(C)cc(C(=O)O)c2c1	-2.09%
Cc1oc(-c2cccc(Cl)c2)nc1CN1CCCC(C(=O)NCCCN2CCOCC2)C1 (stereo not drawn)	-28.1%
Cc1nc2ncnn2c(N2CCCC(C(=O)Nc3ccc4c(c3)CCC4)C2)c1C (stereo not drawn)	-53%
C=CCn1c(SCc2c(F)cccc2Cl)nnc1-c1ccco1	-19.3%
O=C(Nc1ccc2c(c1)OCO2)C1CCN(C(=O)c2ccc([N+](=O)[O-])cc2)CC1	-84.2%
O=c1cc(CN2CCOCC2)c2cc(Cl)ccc2o1	-0.546%
CN1C(=O)N(C)C(=O)C(CCc2ccccn2)(CCc2ccccn2)C1=O	3.54%
Nn1c(COc2ccccc2F)nnc1SCC(=O)NC1CCS(=O)(=O)C1 (stereo not drawn)	-7.72%
O=C(NCCc1c[nH]c2ccccc12)/C(=C\c1cccnc1)NC(=O)c1cccs1	-17%
COc1ccc(C(=O)/C=C/NCc2ccc(F)cc2)cc1OC	-65%
Cc1ccc(NC(=O)c2ccc(CSc3nnnn3C)cc2)cc1	-15.3%
Cc1ccc(C)c(-c2[nH]ncc2CN2CCCC(CO)(Cc3ccccc3C)C2)c1 (stereo not drawn)	-47.8%
Cc1nn(C)c(C(=O)Nc2ccc(S(=O)(=O)NC34CC5CC(CC(C5)C3)C4)cc2)c1Br	9.77%
COc1ccc(N(C)C(=O)c2cn(CC(C)C)c(=O)c3cc(OC)c(OC)cc23)cc1	8.8%
c1ccc(-c2nn3nnnc3c3ccccc23)cc1	-71.8%
O=C(Nc1ccc(F)cc1F)N1CCN(C/C=C/c2ccccc2)CC1	-39.9%
Cc1cc(NCc2ccccc2)nc2ccccc12	-50.9%
Cc1cc(OCCCCNC(C)C)cc(C(C)C)c1.O=C(O)C(=O)O	-29.6%
CCOC(=O)c1c(NC(=O)COc2ccccc2F)sc2c1CC(C)(C)NC2(C)C	5.17%

SMILES	hERG current change (%, negative = inhibition) at 10uM
CNC(=O)CSCc1c(F)cccc1Cl	17.8%
CCOC(=O)c1cc2sccc2n1CC(=O)N1CCN(C(=O)c2ccco2)CC1	-48.2%
O=C(NCC1CCCN(C(=O)c2cccc(C(F)(F)F)c2)C1)c1ccc(F)cc1 (stereo not drawn)	-8.13%
Cc1ccccc1OCCC(=O)N(CC(C)C)c1c(N)n(Cc2ccccc2)c(=O)[nH]c1=O	-64.4%
O=C(NCc1cccs1)c1cnc(Cl)c(Cl)c1	11.7%
O=C(Nc1ccc(Cl)cc1F)C1CC1c1ccccc1 (stereo not drawn)	12.6%
COc1cccc(NC(=O)CC(c2ccc(OC(C)C)cc2)c2ccccc2OC)c1 (stereo not drawn)	1.26%
Cn1c(CNC(=O)c2ccco2)nnc1SCC(=O)Nc1ccc(Br)cc1F	-43.4%
O=C(CSc1ccc(Cl)cc1)Nc1ccc(N2CCN(c3ccccc3)CC2)c(F)c1	24.9%
COc1ccc(CN(C)C2CCCCC2)cc1	-25.1%
O=C(CN(c1cccc(Cl)c1)S(=O)(=O)c1ccc(Cl)cc1)NCc1ccccn1	-53.1%
CN(Cc1ccc(Cl)cc1)C(=O)c1cc(S(=O)(=O)N2CCOCC2)ccc1N1CCCC1	-72.8%
CN(C)CCNC(=O)Nc1ccc(Cl)c(Cl)c1	-23.4%
Cc1cc(N2CCCC2)nc2ccc(NC(=S)NC(C)C)cc12	-71.6%
COc1ccc(CNC(=O)C(=O)NC2CCC(C)CC2)cc1 (stereo not drawn)	19.4%
CSc1ncccc1C(=O)N1CCCC(CCC(=O)NCc2ccccc2F)C1 (stereo not drawn)	6.52%
O=C(N/N=C(\c1ccccc1)c1ccccn1)c1cccc([N+](=O)[O-])c1	-65.6%
COC(=O)[C@@]1(Cc2ccc(F)cc2)[C@H]2c3cc(C(=O)N4CCCC4)n(CCO)c3C[C@H]2CN1C(=O)c1ccccc1	-51.4%
COc1ccc(N(C(=O)c2ccc(Cl)cc2)C2=CC3CCC(C2)N3C)cc1.Cl (stereo not drawn)	-82%
Cc1cccc(C(=O)N/N=C/c2ccc(OC3CSC3)cc2)c1	-92.4%
COCCSc1ccccc1C(=O)Nc1nccs1	-2.77%
O=C(NCc1ccncc1)/C(=N/O)c1ccccc1	18.7%
COc1cc(-c2nnc3sc(C4CCCCC4)nn23)cc(OC)c1OC	-43.7%
O=[N+]([O-])c1ccc(C2=Nn3cnnc3SC2)cc1	-62.2%
